According to PubChem BioAssay (NCATS):
Active and inactive are the calls of the source. No rule for the calls is given here.
Potency is read from the fitted curve at half-maximal effect.

Experiment: Immunotoxin (SS1P) sensitization/mitigation study. Vehicle arm (DMEM) (AID 1159513)
Settings: cell viability with vehicle (DMEM); series mostly up to 46.1 µM
With `OCCn1cc(-c2ccc3c(c2)CCC3=NO)c(-c2ccncc2)n1` the Potency was “inactive”.
With `O=C(O)[C@@H](c1ccc(OCc2ccc3ccccc3n2)cc1)C1CCCC1` the Potency was “inactive”.
In the case of `Cc1ccc(NC(=O)c2cccc(C(C)(C)C#N)c2)cc1Nc1ccc2ncn(C)c(=O)c2c1`, the Potency is reported as 20.9 µM (active).
For `Cc1cc(C=c2sc3nc4ccccc4n3c2=O)c(C)n1-c1ccccc1`, the Potency was 9.35 µM (active).
With `Cc1n[nH]c(C)c1Cc1sc2c(c1C(=O)N1C[C@H](O)CO1)c(=O)n(C)c(=O)n2CC(C)C` the Potency was “inactive”.
In the case of `c1ccc(-c2nn3c(c2-c2ccnc4cc(OCCN5CCOCC5)ccc24)CCC3)nc1`, the Potency is reported as “inactive”.
For `O=C(C=Cc1c(C(=O)O)[nH]c2cc(Cl)cc(Cl)c12)Nc1ccccc1`, the Potency was “inactive”.
For `O=C(O)c1ccc2cc(-c3ccc(O)c(C45CC6CC(CC(C6)C4)C5)c3)ccc2c1`, the Potency was 18.7 µM (active).
In the case of `Cc1cc(-c2ccc(CC(=O)Nc3ccc(-c4cccnc4)cc3)cc2)ccn1`, the Potency is reported as 18.7 µM (active).
In the case of `c1cc(-c2cnn3cc(-c4ccc(OCCN5CCCCC5)cc4)cnc23)ccn1`, the Potency is reported as 16.6 µM (active).
With `Fc1cc(-c2cccc3ncc(-c4cnn(C5CCNCC5)c4)nc23)cc(F)c1CN1CCOCC1` the Potency was 23.5 µM (active).
With `Cn1cc(-c2[nH]c3cc(NC(=O)[C@H](N)C4CCCCC4)cc4c3c2C=NNC4=O)cn1` the Potency was 1.87 µM (active).
With `CNC(=O)c1cc(Oc2ccc(NC(=O)Nc3cc(C(C)(C)C)nn3-c3ccc4ncccc4c3)c(F)c2)ccn1` the Potency was 23.5 µM (active).
For `Cc1ccc(C(=O)Nc2cccc(C(F)(F)F)c2)cc1-c1ccc2nc(NCCN3CCOCC3)ncc2c1`, the Potency was 13.2 µM (active).
With `O=C(NCCS(=O)(=O)c1ccc(C(F)(F)F)cn1)c1ccc(Cl)cc1` the Potency was “inactive”.
With `CCc1cc(-c2n[nH]c(C)c2-c2ccc3c(c2)OCCO3)c(O)cc1O` the Potency was 2.64 µM (active).
With `COc1ccc(C=Cc2cc(OC)c(OC)c(OC)c2)cc1O` the Potency was 0.0019 µM (active).
In the case of `COc1c(Cl)cc2c([nH]c3cnccc32)c1NC(=O)c1cccnc1C`, the Potency is reported as “inactive”.
For `CCC1(Cc2ccc(N)cc2)CCC(=O)NC1=O` (stereo not given), the Potency was “inactive”.
For `O=C(C=Cc1cccc(S(=O)(=O)Nc2ccccc2)c1)NO`, the Potency was 0.833 µM (active).
For `CCCCc1ccc(NS(=O)(=O)c2ccc(C)c(C(=O)N3CCN(c4cccc(C)c4C)CC3)c2)cc1`, the Potency was 23.5 µM (active).
For `O=C(C=Cc1cccnc1)NCCCCC1CCN(C(=O)c2ccccc2)CC1`, the Potency was “inactive”.
In the case of `CN(C)CCCN=c1c2ccccc2n(C)c2[nH]c(=O)n(C)c(=O)c12`, the Potency is reported as 7.43 µM (active).
With `CCCCCCCCCCCCCC(=O)N[C@H](CO)[C@H](O)c1ccc([N+](=O)[O-])cc1` the Potency was 23.5 µM (active).
In the case of `O=c1[nH]nc(Sc2ncc([N+](=O)[O-])s2)n1-c1ccc2c(c1)OCCO2`, the Potency is reported as 20.9 µM (active).
In the case of `O=C(O)CCc1ccc(NCc2cccc(Oc3ccccc3)c2)cc1`, the Potency is reported as “inactive”.
With `CCN(CC)CCOc1ccc(Nc2ncc3cc(-c4c(Cl)cccc4Cl)c(=O)n(C)c3n2)cc1` the Potency was 0.332 µM (active).
For `CC(=O)N(C)C1(c2ccccc2)CCN(CCC[C@]2(c3ccc(Cl)c(Cl)c3)CCCN(C(=O)c3ccccc3)C2)CC1`, the Potency was 18.7 µM (active).
In the case of `N#CCNC(=O)c1ccc(-c2ccnc(Nc3ccc(N4CCOCC4)cc3)n2)cc1`, the Potency is reported as 16.6 µM (active).
With `Cc1ccc(-c2ncn(-c3ccc(Nc4nccc(-c5cccc(N6CCOCC6)c5)n4)cc3)n2)cn1` the Potency was 0.0235 µM (active).
With `C[C@]1(CO)CN(c2cc(C(=O)Nc3ccc4c(c3)-c3c(c(C(N)=O)nn3-c3ccc(F)cc3)CC4)c(Cl)cn2)C[C@@]1(C)CO` the Potency was 16.6 µM (active).
In the case of `COC(=O)C1=C(C)NC(C)=C(C(=O)OCCCN2CCC(c3ccccc3)(c3ccccc3)CC2)[C@H]1c1cccc([N+](=O)[O-])c1`, the Potency is reported as 26.4 µM (active).
For `CN1CCN(c2ccc3nc(-c4c(N)c5c(F)cccc5[nH]c4=O)[nH]c3c2)CC1`, the Potency was 18.7 µM (active).
In the case of `CC(C)[C@H](CO)Nc1nc(Nc2ccc(C(=O)O)c(Cl)c2)c2ncn(C(C)C)c2n1`, the Potency is reported as “inactive”.
For `CCC1(O)CC2CN(CCc3c([nH]c4ccccc34)[C@@](C(=O)OC)(c3cc4c(cc3OC)N(C=O)[C@H]3[C@](O)(C(=O)OC)[C@H](OC(C)=O)[C@]5(CC)C=CCN6CC[C@]43[C@@H]65)C2)C1` (stereo not given in full), the Potency was 0.0033 µM (active).
In the case of `C=CCc1cccc(/C=N/NC(=O)CN2CCN(Cc3ccccc3)CC2)c1O`, the Potency is reported as 13.2 µM (active).
In the case of `CCc1cc(Nc2nccc(-c3c(-c4ccc(OC)c(C(=O)Nc5c(F)cccc5F)c4)nc4ccccn34)n2)c(OC)cc1N1CCC(N2CCN(S(C)(=O)=O)CC2)CC1`, the Potency is reported as “inactive”.
With `C[C@@H]1CCN(C(=O)CC#N)C[C@@H]1N(C)c1ncnc2[nH]ccc12` the Potency was “inactive”.
With `COc1ncc(-c2ccc3nccc(-c4ccnnc4)c3c2)cc1NS(=O)(=O)c1ccc(F)cc1F` the Potency was 0.235 µM (active).
For `CC1(C)OC2=C(C(=O)c3ccccc3C2=O)[C@H](NCc2ccccc2)[C@H]1O`, the Potency was 13.2 µM (active).
